{"source": "ChEMBL document CHEMBL4513216", "about": "“Probing the Open Global Health Chemical Diversity Library for Multistage-Active Starting Points for Next-Generation Antimalarials” (ACS Infect Dis, 2020)", "note": "Hit rate of the full screen: of about 69,000 compounds, about 8,600 (12%) showed an effect of 50% or more. Only a selection was taken, and strong results are over-represented in it overall."}
{"test_system": "Plasmodium berghei", "test": "Screen against P. berghei liver stage (PbLuc), transformed with Luciferase, at 10uM", "format": "functional, HepG2", "settings": "tested at 10 uM", "units": {"INHIBITION": "%"}}
{"compound": "CC(C)c1nn(C)c(Cl)c1CNCc1ccc2c(c1)OCCO2", "INHIBITION": 1.5}
{"compound": "Cc1ccc2[nH]c(C3CCN(CC(N)=O)CC3)nc2c1", "INHIBITION": -9.51}
{"compound": "CN(C)S(=O)(=O)N1C[C@@H](OCc2ccccn2)[C@H]2OCCC[C@H]21", "INHIBITION": 56.1}
{"compound": "c1nc(CCNc2nc(C3CC3)nc3c2CCNCC3)c[nH]1", "INHIBITION": -3.77}
{"compound": "Cc1ccc(N2CCC3(CCN(C(=O)c4ccoc4)CC3)CC2)nn1", "INHIBITION": -0.27}
{"compound": "O=S(=O)(c1ccc(-c2cnco2)cc1)N1CCCC(O)(CO)CC1", "note": "(centres undefined)", "INHIBITION": -31.4}
{"compound": "CN(C)CCNc1cc(-c2ccccc2C(N)=O)c2cc[nH]c2n1", "INHIBITION": 15.8}
{"compound": "CC(=O)N1CCC(c2cncc(N3CCCC(O)C3)n2)CC1", "note": "(centres undefined)", "INHIBITION": -6.73}
{"compound": "CCn1cc(CN(C)S(=O)(=O)N2CCCC2c2ccco2)cn1", "note": "(centres undefined)", "INHIBITION": 32}
{"compound": "COc1ccc(F)c(CN2CCCC(O)(CNCc3ccoc3)C2=O)c1", "note": "(centres undefined)", "INHIBITION": 34.1}
{"compound": "COCCN(C)C[C@@H]1CCC[C@@H]2CN(c3cc(OC)ncn3)C[C@@H]21", "INHIBITION": 41.5}
{"compound": "CC(C)n1c2ccccc2c2c1cc(C(=O)NC1CC1)n2C(=O)N(C)C", "INHIBITION": 60.2}
{"compound": "Cc1ccc(-c2cc(C(F)(F)F)nc(N3CCOCC3)n2)s1", "INHIBITION": 29.8}
{"compound": "CN1CCN(Cc2nnc(C3CCN(C(CO)CO)CC3)n2C)CC1", "INHIBITION": 62.9}
{"compound": "CC(NCc1ccc(OCC(N)=O)cc1)c1ccc(Cl)cc1Cl", "note": "(centres undefined)", "INHIBITION": 32.2}
{"compound": "O=C(NCC1CC1)c1cc(Br)cnc1N1CCCCC1", "INHIBITION": 16.4}
{"compound": "O=c1[nH]c(-c2ccccc2)nc2c1CCN(S(=O)(=O)N1CCCC1)C2", "INHIBITION": 9}
{"compound": "Cc1nnc2n1CCN(C(=O)C1CCN(Cc3ccccc3)CC1)C2", "INHIBITION": 35.7}
{"compound": "Cc1nc(C)n(CC2CCCN(CC(=O)N3CCCC3)C2)n1", "note": "(centres undefined)", "INHIBITION": 7.67}
{"compound": "O=C(O)C1CCCN1c1nc(-c2ccc(Cl)c(Cl)c2)cc(C(F)(F)F)n1", "note": "(centres undefined)", "INHIBITION": 80.5}
{"compound": "CC(C)c1nccn1-c1cncc(C2CCCN2Cc2cccnc2)n1", "note": "(centres undefined)", "INHIBITION": 27.6}
{"compound": "Cc1ccc(C(=O)N2CCC3(CCC(=O)N(CCCO)C3)CC2)c(O)c1", "INHIBITION": -45}
{"compound": "CC(=O)N(C)CC(=O)Nc1cnc(-n2ccnc2)nc1", "INHIBITION": 41.2}
{"compound": "Cc1cc(NC2CCN(c3ccc(F)cc3)CC2)n2nc(C)cc2n1", "INHIBITION": 8.07}
{"compound": "CCCn1ncc(C(=O)N(C)Cc2cc(C3CC3)[nH]n2)c1C", "INHIBITION": 40.6}
{"compound": "O=C(CN1CCCC1Cn1cncn1)NCCOc1ccc(F)cc1", "note": "(centres undefined)", "INHIBITION": 42.9}
{"compound": "Cc1nn(C)c2nc(NC(C)c3nnn[nH]3)sc12", "note": "(centres undefined)", "INHIBITION": 1.24}
{"compound": "O=C(CCc1ccccc1)NCC(O)c1c(F)cccc1F", "note": "(centres undefined)", "INHIBITION": 45.7}
{"compound": "NC(=O)c1cccc(CN2CCOC(Cn3cccn3)C2)c1", "note": "(centres undefined)", "INHIBITION": 30.2}
{"compound": "Cc1ccc(O)c(C(=O)N2CCOCC2c2c(C)n[nH]c2C)c1", "note": "(centres undefined)", "INHIBITION": 1.563}
{"compound": "Cc1cnc(N2CCC(c3ccncc3)CC2)nc1-c1ccnn1C", "INHIBITION": 68}
{"compound": "c1cnc(N2CCO[C@H]3CN(CC4CCOC4)C[C@H]32)cn1", "note": "(some centres undefined)", "INHIBITION": 44.8}
{"compound": "CCCS(=O)(=O)N1CCC(NC(=O)c2ccc(Cl)s2)CC1", "INHIBITION": 21}
{"compound": "Cc1ncc(C(=O)N2CCC(C(=O)NC3CCCC3)C2)c(C)n1", "note": "(centres undefined)", "INHIBITION": 19.3}
{"compound": "CSCc1ccc(N2CCC(C(O)Cc3ccccc3)CC2)nc1", "note": "(centres undefined)", "INHIBITION": 74.3}
{"compound": "Cc1nn(C)c2ncnc(N3CCCC(OCc4cccnc4)C3)c12", "note": "(centres undefined)", "INHIBITION": 25.1}
{"compound": "Cc1c(Br)cc2c(c1C)OCC(N(C)C)C2=O", "note": "(centres undefined)", "INHIBITION": 24.8}
{"compound": "Cc1ccc(-c2nc(CN3CCOC(Cn4cccn4)C3)co2)cc1", "note": "(centres undefined)", "INHIBITION": 49.8}
{"compound": "Cc1nc(C)n(CC2CCCN(Cc3nc(C4CC4)no3)C2)n1", "note": "(centres undefined)", "INHIBITION": 60.6}
{"compound": "Cc1csc(NC(=O)NCCCN2CCC(C(N)=O)CC2)n1", "INHIBITION": -21.1}
{"compound": "Cc1cnc(CN2CCOC(Cn3nc(C)cc3C)C2)cn1", "note": "(centres undefined)", "INHIBITION": 32.9}
{"compound": "Cc1nc(CN2CCCCC2CCc2ccc(O)cc2)co1", "note": "(centres undefined)", "INHIBITION": 12.6}
{"compound": "CCc1cnc(N2CCc3ncnc(N4CCN(C)CC4)c3CC2)nc1", "INHIBITION": 36.2}
{"compound": "CCc1nc(CNCC2CCCN2c2cccnn2)cs1", "note": "(centres undefined)", "INHIBITION": 5.8}
{"compound": "Cc1noc(CCCc2nc(C3CCOC3)no2)n1", "note": "(centres undefined)", "INHIBITION": 5.87}
{"compound": "Oc1cc(C2CCCCN2Cc2cccs2)nc(-c2ccccn2)n1", "note": "(centres undefined)", "INHIBITION": 86.3}
{"compound": "Cc1nn(-c2ccccc2)cc1C(=O)N1CCCC(n2ccnc2C)C1", "note": "(centres undefined)", "INHIBITION": 27.6}
{"compound": "CS(=O)(=O)NCCC1CCCCN1C(=O)NCc1ccccn1", "note": "(centres undefined)", "INHIBITION": 4.13}
{"compound": "N#Cc1ccc(CNC(=O)NCCC(=O)NC2CCCC2)c(F)c1", "INHIBITION": 17.1}
{"compound": "Cc1cc(CNCC2Cn3nnc(C)c3CO2)oc1C", "note": "(centres undefined)", "INHIBITION": 60}
{"compound": "CC(C)CN1CCN(C(=O)NCc2cccnc2-n2cccn2)CC1", "INHIBITION": 11}
{"compound": "CCS(=O)(=O)N1CCC(NC(=O)c2cc(C)ccc2O)CC1", "INHIBITION": 8.665}
{"compound": "CC(C)(C)c1ccc(OCC(N)=O)c(CN2C[C@H]3CC(O)C[C@H]3C2)c1", "note": "(some centres undefined)", "INHIBITION": 25.8}
{"compound": "Cc1cc(C(=O)NC(C)CC(=O)c2cccs2)n(C)n1", "note": "(centres undefined)", "INHIBITION": -18.8}
{"compound": "O=C(c1ccco1)N1CC[C@@H]2O[C@@H](COCCN3CCCC3)CC[C@@H]21", "INHIBITION": 83.5}
{"compound": "CC(C)NC(=O)N1CCc2onc(C(=O)NCCN(C)C)c2C1", "INHIBITION": 95.7}
{"compound": "Cc1cc(C)c(CNC(=O)NCC(O)c2ccccc2)c(=O)[nH]1", "note": "(centres undefined)", "INHIBITION": 15.5}
{"compound": "CC(c1ccco1)N(C)Cc1nc2c(cnn2C)c(=O)[nH]1", "note": "(centres undefined)", "INHIBITION": 66.8}
{"compound": "COc1ccc(-n2nnnc2C2(NCc3ccco3)CCCCC2)cc1", "INHIBITION": 24.2}
{"compound": "Cc1noc(C)c1CN(C)C(=O)c1nc(N2CCCC2)ncc1Cl", "INHIBITION": 61.9}
{"compound": "COCCOCC1(CNCc2cccc(OC)c2)C[C@@H](O)[C@@H](O)C1", "note": "(some centres undefined)", "INHIBITION": 12.4}
{"compound": "CCS(=O)(=O)N1CCOC2(CCCN(Cc3ccccn3)C2)C1", "note": "(centres undefined)", "INHIBITION": -28.1}
{"compound": "c1ccc(CN2CCc3ncnc(C4CC4)c3CC2)nc1", "INHIBITION": 21.1}
{"compound": "Cc1c(C(=O)NCC2CCS(=O)(=O)C2)cnn1-c1ccccc1", "note": "(centres undefined)", "INHIBITION": 57.8}
{"compound": "Cn1cc(N2C(=O)CC[C@@H]3[C@H]2CCN3CCc2ccccc2)cn1", "INHIBITION": 17.4}
{"compound": "Cc1ccc(CN(CCN(C)C)Cc2ncc[nH]2)s1", "INHIBITION": 17.6}
{"compound": "CCn1ncc2[nH]c(-c3cc4c(cc3OC)OCO4)nc21", "INHIBITION": -7.2}
{"compound": "CC(=O)N(Cc1noc(C)n1)C1CCN(Cc2ncc(C(C)C)o2)C1", "note": "(centres undefined)", "INHIBITION": 11.6}
{"compound": "Cn1cccc1CNC(=O)N(CCO)C1CCCc2ccccc21", "note": "(centres undefined)", "INHIBITION": 26.8}
{"compound": "CC1COCCN1Cc1nc(C(C)(C)C)no1", "note": "(centres undefined)", "INHIBITION": 15.2}
{"compound": "O=C(CCN1CCc2ccccc21)N1C[C@@H](O)[C@H](N2CCOCC2)C1", "INHIBITION": -8.12}
{"compound": "CCn1c(Cn2cncn2)nnc1C1CCN(Cc2ccncc2)CC1", "INHIBITION": -22.1}
{"compound": "CCc1ncc(C(=O)N2CCCOC(Cn3cccn3)C2)cn1", "note": "(centres undefined)", "INHIBITION": 40.2}
{"compound": "CCCn1ncc2c(C(=O)NC(C)Cn3cccn3)cc(C3CC3)nc21", "note": "(centres undefined)", "INHIBITION": -24.1}
{"compound": "CCn1cc(C(=O)NCc2csc(C3CC3)n2)c(C)n1", "INHIBITION": 67}
{"compound": "CCc1nc(C2CCCN2C(=O)c2nccnc2N)no1", "note": "(centres undefined)", "INHIBITION": -3.18}
{"compound": "O=C(CC1CC1)N[C@@H]1CN(c2ncccn2)C[C@@H]2CCCO[C@@H]21", "INHIBITION": -29.3}
{"compound": "O=C(NC1CC2(CCN(CCO)CC2)c2ccccc21)c1ccncc1", "note": "(centres undefined)", "INHIBITION": 49.7}
{"compound": "CC(C)Oc1cccc(CN(C)C(=O)Cc2ccon2)c1", "INHIBITION": -24.6}
{"compound": "COCCCN(CCOC)C(=O)Nc1ccc(C)cc1C", "INHIBITION": 7.9}
{"compound": "O=C(c1ccnnc1)N1C[C@@H]2CN(c3ncccn3)C[C@@H]2C1", "INHIBITION": 21.7}
{"compound": "COc1ccc(OC)c(CNc2nnc(C(C)(C)C)o2)c1", "INHIBITION": -10.9}
{"compound": "Cc1cnc(N2CCc3c(CN(C)Cc4ccco4)cncc3C2)nc1", "INHIBITION": 66.8}
{"compound": "Cc1nn(C)c(N(C)C)c1CNCc1ccc2c(c1)OCO2", "INHIBITION": 11.4}
{"compound": "O=C(CN1CCOCC1CC(=O)c1ccco1)NCc1ccccn1", "note": "(centres undefined)", "INHIBITION": 54.3}
{"compound": "O=C(c1cscn1)N1CCc2ncnc(-c3ccncc3)c2CC1", "INHIBITION": -7.24}
{"compound": "CC(C)(C)n1ncc(C(=O)NCCCC(N)=O)c1C(F)(F)F", "INHIBITION": 26.9}
{"compound": "CCc1ccc(CN2CCNC(C(=O)N3CCN(C)CC3)C2)nc1", "note": "(centres undefined)", "INHIBITION": -14.1}
{"compound": "Cc1ccc(OCC2CCCN(C(=O)Cn3ccccc3=O)C2)cc1", "note": "(centres undefined)", "INHIBITION": 18.5}
{"compound": "COc1cccc(OC)c1OCCn1c(C)c(C)oc1=O", "INHIBITION": 22.5}
{"compound": "CCn1nc2c(cc1=O)CN(c1ncnc3ccsc13)CC2", "INHIBITION": 93.6}
{"compound": "Cc1noc(OCC(=O)N2CCCCC2C)n1", "note": "(centres undefined)", "INHIBITION": -26.4}
{"compound": "NC(=O)CCn1cc(CNCCCc2csc(N)n2)c2ccccc21", "INHIBITION": 29}
{"compound": "COc1cc(C)sc1C(=O)N1CCCC(n2nc(C)nc2C)C1", "note": "(centres undefined)", "INHIBITION": 48.2}
{"compound": "CO[C@@H]1CCC[C@@H](N(C)C(=O)c2cn3cc(C)ccc3n2)[C@H]1O", "INHIBITION": -11.125}
{"compound": "Cn1cc(CN2CCCC3(COCCN(c4cccnc4)C3)C2)cn1", "note": "(centres undefined)", "INHIBITION": 32.2}
{"compound": "CCc1nccn1-c1cncc(C2CCCN2Cc2ccc(F)cc2)n1", "note": "(centres undefined)", "INHIBITION": 31.1}
{"compound": "Cc1ccc2nc(C)cc(NCCNS(=O)(=O)c3cn(C)nc3C)c2c1", "INHIBITION": 55.5}
{"compound": "CN(CC(=O)NC1CC1)C(=O)c1csc(Br)c1", "INHIBITION": 37.2}
